Compound activity: PubChem BioAssay, National Center for Advancing Translational Sciences (NCATS)
Nrf2 activator = activates Nrf2 signaling; AREc32 ARE-luciferase reporter (MCF7-derived line), luminescence, 24 h; Potency, µM (series often up to 46.1 µM), hits mostly activators; 410,000 tested, 0.31% active; AID 624171; further: nearly all actives have a fitted effect of over 65% in size
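AREc32 cells carrying an ARE-driven firefly luciferase reporter were seeded at 1000 cells/well in OPTI-MEM with 5% FBS, then exposed to compound for 24 hr at 37 deg C. Luminescence was read with Steady-Glo after 30 min at RT.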
ELG1 DNA repair = blocks ELG1-dependent DNA repair in HEK293T cells; HEK293T ELG1-luciferase reporter, luminescence, 16 h; DNA damage induced by 5-fluorouridine; Potency, µM (highest dose often 46.1 µM), actives largely listed as inhibitors; 330,000 tested, 2.3% active; further: nearly all actives have a fitted effect of over 55% in size
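Step one: seed 2,000 cells per well. Step two: pin-transfer compound or DMSO alongside 5-fluorouridine. Step three: incubate 16 hr, 37 °C, 5% CO2. Step four: add ONE-Glo, wait 30 min, read luminescence.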
A549 tox = kills or reduces viability of A549 cells in Nrf2 counter-screen | Potency, µM (doses to about 46 µM), usual class: inhibitors | 390,000 tested, 0.16% active | A549 ARE-Fluc cells, CellTiter-Fluor viability, 18-24 h
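Cytotoxicity counterscreen: CellTiter-Fluor fluorescence was measured in A549 ARE_Fluc cells after 18-24 h of compound exposure in a concentration series. The subsequent BugLite luminescent read reports ARE-luciferase activity.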
Nrf2 inh = Nrf2 pathway inhibition. Potency, µM (series often up to 46 µM), hits mostly inhibitors. A549 ARE-Fluc reporter, luciferase luminescence, 18-24 h. AID 504444. 360,000 tested, 2.1% active; further: nearly all actives have a fitted effect of over 60% in size
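Concentration-response testing used A549 ARE_Fluc cells at 5000 cells/well. Following an 18-24 h compound incubation, viability was read by fluorescence (Ex 405/Em 525) and luciferase output by luminescence.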
Each line names hits and unclear results; the compound was inactive in the other large screens. A selection: hits, their analogues and other compounds. The true share with any hit is near 3.7%. The call rests on the fitted dose curve; in most records, active means well fitted curve in the direction sought with a large enough effect; inconclusive means small, poorly fitted or top-dose-only effect, or another doubt; inactive means no such curve, though single readings can be large; an effect the other way counts as inactive or inconclusive.

O=C(NCCCNC(=O)c1c(Cl)cccc1Cl)c1c(Cl)cccc1Cl	none (no result: ELG1 DNA repair)
CC(=O)Nc1ccc(/C(C)=N/Nc2nc(Nc3ccccc3)nc(N3CCOCC3)n2)cc1	ELG1 DNA repair 6.5µM
COc1ccc(CNC(=O)C2CCCN(S(=O)(=O)c3cccc4nsnc34)C2)cc1 (stereo not drawn)	Nrf2 inh inconclusive
COc1ccc(CNC(=O)CN2C(=O)CSc3ccc(S(=O)(=O)N4CCC(C)CC4)cc32)cc1	none (no result: ELG1 DNA repair, Nrf2 inh)
CCCn1nc(NC(=O)c2cccs2)c2cc3ccccc3nc21	ELG1 DNA repair inconclusive, Nrf2 inh 18µM (no result: A549 tox)
CC(=O)c1cccc(NC(=O)c2cc(-c3ccncc3)nc3ccccc23)c1	ELG1 DNA repair 21µM
Cc1ccc(C(C)C)c2c1C(c1ccc3c(c1)OCO3)CC(=O)O2 (stereo not drawn)	Nrf2 inh inconclusive
CCN(CC)S(=O)(=O)c1cccc(NC(=O)CSc2nc3ccccc3[nH]2)c1	ELG1 DNA repair 23.1µM
CC(=O)OCC(=O)C1(O)CCC2C3CC(C)C4=CC(=O)C=CC4(C)C3(F)C(O)CC21C (stereo not drawn)	Nrf2 inh 0.058µM (no result: ELG1 DNA repair)
CC(C)(C)NS(=O)(=O)c1ccc(NC(=O)C(Sc2ccccc2)c2ccccc2)cc1 (stereo not drawn)	ELG1 DNA repair inconclusive, A549 tox inconclusive, Nrf2 inh 9.2µM
CCN(c1ccccc1)S(=O)(=O)c1cc(C(=O)OCC(=O)c2c(N)n(C)c(=O)n(C)c2=O)ccc1C	A549 tox inconclusive, Nrf2 inh 18.4µM (no result: ELG1 DNA repair)
COc1ccc2cc(CN(CCO)C(=O)c3ccc(Br)cc3)c(=O)[nH]c2c1	ELG1 DNA repair inconclusive, Nrf2 inh 21µM
COc1ccc(-c2cn3cccnc3n2)cc1NC(=O)Cc1ccccc1	none (no result: ELG1 DNA repair, Nrf2 inh)
CC1(C)CC(=O)C=C(NC2=CC3OC(c4ccccc4)OCC3OC2=O)C1 (stereo not drawn)	ELG1 DNA repair 13µM, A549 tox inconclusive, Nrf2 inh 16.4µM
CCN(CC)S(=O)(=O)c1cccc(C(=O)N/N=C/c2ccc(O)c(O)c2O)c1	none
CC(C)Nc1ncnc2c1ncn2[C@H]1CN(Cc2cccs2)C[C@@H](CO)O1	none (no result: ELG1 DNA repair, A549 tox, Nrf2 inh)
COCCn1c(SCC(=O)Nc2ccc(Cl)c(S(=O)(=O)N(C)C)c2)nc2ccccc21	ELG1 DNA repair 18.4µM, Nrf2 inh inconclusive
S=c1nc(NCCc2ccccc2Cl)c2ccccc2[nH]1	ELG1 DNA repair inconclusive, Nrf2 inh inconclusive
O=C(NC1CCCc2c1cnn2-c1cc(F)cc(F)c1)c1ccccn1 (stereo not drawn)	none (no result: ELG1 DNA repair)
C#CCNC(=O)C1=C[C@H](c2ccc(Br)cc2)C[C@H](OCc2ccc(CO)cc2)O1	none
COc1ccc(OCC(=O)N2CCN(S(=O)(=O)c3ccc(Cl)cc3)CC2)cc1	none
CC(=O)c1c(C)[nH]c(C(=O)Nc2cccc(C#N)c2)c1C	Nrf2 inh inconclusive
COc1cc(/C=N/NC(=O)c2ccc(-c3ccccc3)cc2)cc(OC)c1OC	ELG1 DNA repair 16.4µM, Nrf2 inh inconclusive
CCn1c(CNC(=O)COc2ccc(C(C)C)cc2)nnc1SCC(=O)NC1CCCCC1C (stereo not drawn)	ELG1 DNA repair 16.4µM, Nrf2 inh inconclusive
CCN(CC)C(=O)CSc1nc2ccccc2c(=O)n1CC	none (no result: Nrf2 inh)
Cc1ccc(-c2nn3c(-c4ccccc4)nnc3c3ccccc23)cc1	none (no result: ELG1 DNA repair)
COc1cc(CCC(=O)N2CCN(c3cccc(C)c3C)CC2)cc(OC)c1OC	ELG1 DNA repair 18µM, Nrf2 inh inconclusive
COc1ccc(OC)c(CCNC(=O)Cn2nc(C)n3c(cc4sccc43)c2=O)c1	none (no result: ELG1 DNA repair)
Cc1ccc(-c2noc(CSc3nnc(Cc4ccccc4)n3-c3cccc(C)c3)n2)cc1	A549 tox inconclusive, Nrf2 inh 25.9µM
COc1ccc(OC)c(NC(=O)c2cccc(N3C(=O)C4C5C=CC(C6CC56)C4C3=O)c2)c1 (stereo not drawn)	ELG1 DNA repair inconclusive
Cc1cc(-c2ccccc2)nc2[n+]1CCN2C	ELG1 DNA repair inconclusive, Nrf2 inh 5.17µM
Cn1nccc1C(=O)Nc1ccc(OC(=O)c2ccnn2C)cc1	ELG1 DNA repair 23.1µM, Nrf2 inh inconclusive
CCc1ccc(CNC(=O)C2CCCN(c3nnc(C)c4c(C)n(-c5ccccc5)nc34)C2)cc1 (stereo not drawn)	ELG1 DNA repair 21µM, A549 tox inconclusive
CCOC(=O)C1=CCC2c3c(c4ccccc4n3C)C(=O)C1N2C(=O)OC(C)(C)C (stereo not drawn)	A549 tox inconclusive, Nrf2 inh 15µM
Cc1cc(C)nc(OC(C(=O)O)C(OCCc2ccccc2)(c2ccccc2)c2ccccc2)n1 (stereo not drawn)	Nrf2 inh 13µM
Cc1ccc(NC(=O)CCS(=O)(=O)c2cc3c(cc2Cl)NC(=O)CO3)cc1	none
Cc1cccc(C)c1NC(=O)CN1CCN(c2ccc(C(F)(F)F)cn2)CC1	none (no result: ELG1 DNA repair, A549 tox, Nrf2 inh)
O=C(c1cc(-c2ccncc2)nc2ccccc12)N1CCN(Cc2ccccc2)CC1	ELG1 DNA repair 21µM
O=C(Cn1c(C(F)(F)F)nc2ccccc21)c1ccc(Cl)cc1	Nrf2 inh inconclusive
COCCCNC(=O)Cc1c(C)c2cc3c(cc2oc1=O)OC(C)(C)CC3	none
COc1ccc2cc(CN(CCO)C(=O)c3ccccc3F)c(=O)[nH]c2c1	none
N#CCCn1nc(-c2ccc([N+](=O)[O-])cc2)cc1Nc1ccccc1NC(=O)C(F)(F)F	ELG1 DNA repair 18.4µM, Nrf2 inh inconclusive
CCCn1nc(NC(=O)c2cccs2)c2cc3cc(C)ccc3nc21	ELG1 DNA repair inconclusive, Nrf2 inh 16µM
COc1ccc(Cn2c(=O)[nH]c3cc(C(=O)NC4CCCC4)ccc3c2=O)cc1	none
COc1ccccc1NS(=O)(=O)c1cc(NC(=O)Cc2n[nH]c(=O)c3ccccc23)ccc1Cl	ELG1 DNA repair 23.1µM, Nrf2 inh 20.6µM
S=C(NNc1ccnc2cc(Cl)ccc12)Nc1ccc(Cl)cc1Cl	ELG1 DNA repair 21µM, A549 tox inconclusive, Nrf2 inh inconclusive
Cc1cccc(C(=O)Nc2cccc3c2CCCC3)c1	none
CCCCC1(CC)SCC(=O)NC1=O (stereo not drawn)	none (no result: ELG1 DNA repair)
CCC(=O)C1=C(O)C(c2cccc(Oc3ccccc3)c2)CCC1=O (stereo not drawn)	ELG1 DNA repair inconclusive, A549 tox inconclusive, Nrf2 inh 15µM
CC(C)CN(C(=O)CSc1ccc2c(c1)OCCO2)c1c(N)n(CC(C)C)c(=O)[nH]c1=O	none
O=C(N/N=C/c1ccc([N+](=O)[O-])o1)C(=O)Nc1ccc(C(=O)O)cc1	none
S=C(NCc1ccncc1)Nc1ccc(Cl)cc1Cl	ELG1 DNA repair 16µM, Nrf2 inh inconclusive
NNC(=O)C(=O)/C=C1\NC2(CCCC2)Cc2ccccc21	ELG1 DNA repair inconclusive
COc1ccc(-c2oc3ccccc3c2C#CC(C)(C)O)cc1	ELG1 DNA repair 13µM
CN(C)S(=O)(=O)c1ccc(Cl)c(NC(=O)CN2CCN(Cc3ccc4c(c3)OCO4)CC2)c1	ELG1 DNA repair 21µM, Nrf2 inh inconclusive
O=C(CNc1cccc(S(=O)(=O)N2CCCCC2)c1)Nc1ccc(C(F)(F)F)cc1	none (no result: ELG1 DNA repair, A549 tox, Nrf2 inh)
CC(=O)c1c(C)[nH]c(C(=O)OCn2nnc3ccccc3c2=O)c1C	ELG1 DNA repair 18.4µM, Nrf2 inh inconclusive
